GLP1R inv ag: acts as inverse agonist at human GLP-1 receptor; Potency, µM (titrated, usually from 38.3 µM), hits mostly inhibitors; HEK293 GLP-1R CRE-luciferase, luminescence, 24 h; GLP-1R form is constitutively active; AID 624417; P43220; 410,000 compounds, 1.6% hits; note: nearly all actives have a fitted effect of over 55% in size
Target sequence (P43220 whole entry, looked up): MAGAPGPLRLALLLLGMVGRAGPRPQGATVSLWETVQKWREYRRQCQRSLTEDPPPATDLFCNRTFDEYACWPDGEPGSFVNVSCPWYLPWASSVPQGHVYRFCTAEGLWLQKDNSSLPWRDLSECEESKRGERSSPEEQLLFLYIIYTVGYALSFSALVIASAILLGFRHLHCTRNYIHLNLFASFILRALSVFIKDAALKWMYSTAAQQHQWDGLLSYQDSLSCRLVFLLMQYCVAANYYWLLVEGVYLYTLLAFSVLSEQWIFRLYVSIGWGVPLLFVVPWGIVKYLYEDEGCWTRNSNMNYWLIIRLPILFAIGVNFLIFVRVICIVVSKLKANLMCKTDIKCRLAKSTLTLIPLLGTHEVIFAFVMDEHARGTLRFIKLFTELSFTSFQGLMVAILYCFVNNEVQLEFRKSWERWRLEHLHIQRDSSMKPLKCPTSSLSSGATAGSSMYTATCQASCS
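Inverse agonists were sought by their lowering of basal cAMP reporter luciferase output in HEK293 cells stably carrying constitutively active human GLP-1R, after 24 h compound treatment.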
mIDH1 inhibitor: human IDH1 R132H inhibition | 390,000 compounds, 0.093% hits | IDH1-R132H enzyme, NADPH consumption, diaphorase/resazurin fluorescence | O75874 | AID 602179 | Potency, µM (titrated, usually from 76.6 µM), usual class: inhibitors; note: nearly all actives have a fitted effect of over 65% in size
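IDH1-R132H (0.5 ug/mL) preincubated 30 min with compound, then NADPH (0.016 mM) and alpha-KG (2 mM) added; 80 min at RT, pH 7.5. Remaining NADPH coupled via diaphorase/resazurin to fluorescence (540/590 nm); concentration-response curves normalized to no-enzyme control.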
GLP1R ag: activates the human GLP-1 receptor. P43220. HEK293 GLP-1R CRE-luciferase, luminescence, 4-6 h; cells express a hypersensitive GLP-1R form. Potency, µM (highest dose often 45.6 µM), most hits filed as activators. 380,000 compounds, 0.007% hits. AID 624172
HEK293 tox: cytotoxic in the GLP-1 receptor inverse agonist counter-screen. HEK293 cAMP-luciferase reporter cells, luminescence, 24 h. Potency, µM (highest dose often 38.3 µM), actives largely listed as inhibitors. 410,000 compounds, 0.13% hits. AID 624418;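 note: loss of luciferase light is scored as toxicity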
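Compound-treated cells are incubated 24 hr at 37 deg C under 5% CO2 after a 12 hour attachment period, then luciferase detection reagent is added and luminescence is measured following 12 min at room temperature; lowered signal indicates toxicity.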
LDHA inh: LDHA (human) enzyme inhibition | purified LDHA, NADH/diaphorase-resazurin fluorescence; hits give low values | activity change, % (values are at about 110 or 230 µM) | 480,000 compounds, 0.15% hits | AID 1347041; in the data active = activity change below about -30%; inconclusive = mostly about -25% to -30%
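LDH5 2 nM; NADH 0.06 mM, pyruvate 0.2 mM; 200 mM Tris pH 7.4, EDTA, Tween-20; 5 min RT. Detection: diaphorase 0.133 mg/mL + resazurin 37 µM, fluorescence ex540/em590 at 0 and 20 min; normalized to enzyme-free and DMSO wells.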
PTHR1 ag: agonists of human PTHR1 parathyroid hormone receptor; Potency, µM (series often up to 115 µM), most hits filed as activators; Q03431; AID 743266; HEK293 GP2 PTHR1 cells, GloSensor cAMP luminescence, 1 h; 410,000 compounds, 0.075% hits; note: nearly all actives have a fitted effect of over 55% in size
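HEK-293-derived GP2 cells expressing PTHR1 and a GloSensor cAMP reporter, 3,000/well, plated overnight, given luciferin plus IBMX (each 0.5 mM as added) for 1 h at 37 °C, then compound for 1 h at 37 °C. Luminescence was read after 15 min at room temperature.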
Each line names hits and unclear results; the compound was inactive in the other large screens. Shown are actives, neighbours in structure and some others; about 1.7% of the full set was active somewhere. Unless noted, calls come from the whole dose curve; as a rule, active = well fitted curve in the direction sought with a large enough effect; inconclusive = small, poorly fitted or top-dose-only effect, or another doubt; inactive = no such curve, though single readings can be large; an effect the other way counts as inactive or inconclusive.

c1ccc(C(c2nnnn2Cc2ccco2)N2CCN(c3nc4ccccc4s3)CC2)cc1 (stereo unspecified)	GLP1R inv ag 7.9µM
CC(C)(CNC(=O)/C=C/c1ccc(F)cc1)CNC(=O)/C=C/c1ccc(F)cc1	GLP1R inv ag 6.3µM
COc1ccc(C(=O)c2oc3cc(NC(=O)C(C)C)ccc3c2C)cc1OC	none (no result: GLP1R inv ag, mIDH1 inhibitor, GLP1R ag, HEK293 tox, PTHR1 ag)
CCc1ccc(C(C(=O)NCc2ccc(OC)cc2)N(CCOC)C(=O)Cc2cccs2)cc1 (stereo unspecified)	GLP1R inv ag 10µM, HEK293 tox inconclusive
CC(=O)Oc1ccc2ccccc2c1C(NC(=O)Cc1ccccc1)c1ccccc1Cl (stereo unspecified)	GLP1R inv ag 5.62µM, HEK293 tox inconclusive
O=C(NC1CCN(Cc2ccccc2)CC1)c1cccc(NS(=O)(=O)c2ccc(Br)cc2)c1	GLP1R inv ag 11µM
Cc1cccc(NS(=O)(=O)c2ccc3[nH]c4c(c3c2)CCCCCC4)c1	GLP1R inv ag 8.91µM, HEK293 tox inconclusive (no result: GLP1R ag)
CCn1cc(CN2CCC(C(=O)Nc3ccc(Oc4ccccc4)nc3)CC2)cn1	none
CCOc1ccc(-c2onc(C(F)(F)F)c2-c2cscn2)c(O)c1	none
O=C(NCCC(=O)N1CCN(c2ncccn2)CC1)c1ccc(Br)cc1	LDHA inh -32 (no result: GLP1R inv ag, mIDH1 inhibitor, GLP1R ag, HEK293 tox, PTHR1 ag)
CC(C)CCN(C(=O)c1csnn1)C(C(=O)NC1CCCCC1)c1ccc(F)cc1 (stereo unspecified)	GLP1R inv ag 10µM
CCCOc1ccccc1C1C(C(=O)Nc2ccccc2)=C(C)Nc2nnnn21 (stereo unspecified)	GLP1R inv ag 8.9µM, HEK293 tox inconclusive (no result: GLP1R ag)
CCSc1ncc(Cl)c(C(=O)N(Cc2ccccc2)c2ccc(OC)cc2)n1	GLP1R inv ag 5.6µM (no result: mIDH1 inhibitor, GLP1R ag)
Cc1c(CN(C)C)c2c(n1Cc1ccccc1)C(=O)c1ccc(Br)cc1-2	HEK293 tox inconclusive
Cc1cc2c(nc1C)sc1c(=O)n(CC(=O)N3CCOCC3)cnc12	none (no result: GLP1R inv ag, mIDH1 inhibitor, GLP1R ag, HEK293 tox, PTHR1 ag)
CCCCC(c1nnnn1Cc1ccco1)N1CCN(c2nc3ccccc3s2)CC1 (stereo unspecified)	GLP1R inv ag 7.1µM
COC(=O)c1ccc(C)c(NC(=O)C2CCCN(S(=O)(=O)Cc3ccc(F)cc3)C2)c1 (stereo unspecified)	none (no result: GLP1R inv ag, mIDH1 inhibitor, GLP1R ag, HEK293 tox, PTHR1 ag)
COc1ccc(C(=O)NC(=S)Nc2ccc(CN3CCCCC3)cc2)cc1Cl	GLP1R inv ag 8.9µM, HEK293 tox inconclusive
O=C(CSc1nc2ccccc2nc1SCC(=O)N1CCCCC1)N1CCCCC1	GLP1R inv ag 10µM, HEK293 tox inconclusive
COc1cc(/C=C/C(=O)O)cc(Br)c1OC(C)C	none (no result: GLP1R inv ag, mIDH1 inhibitor, GLP1R ag, HEK293 tox, PTHR1 ag)
NC(=O)CSc1ccc2c(c1)OCCO2	none (no result: GLP1R inv ag, mIDH1 inhibitor, GLP1R ag, HEK293 tox, PTHR1 ag)
Cc1ccc(-n2ncc(C(=O)NCCc3c[nH]c4ccccc34)c2C2CCN(C(=O)OC(C)(C)C)CC2)cc1C	GLP1R inv ag 11µM
C=C[C@@]1(C)CC(=O)[C@]2(O)[C@@]3(C)[C@@H](O)CCC(C)(C)[C@@H]3[C@H](OC(C)=O)[C@H](O)[C@@]2(C)O1	GLP1R ag 7.9µM, PTHR1 ag inconclusive
COCc1c(C(=O)NCc2ccccc2CN2CCCC2)oc2ccccc12	GLP1R inv ag 10µM
CCOC(=O)c1c(S(=O)(=O)N2CCN(c3cccc(C(F)(F)F)c3)CC2)c(C)n(C)c1C	none (no result: GLP1R ag)
CC(=O)Nc1ccc(C(=O)C(C)OC(=O)C23CC4CC(CC(C4)C2)C3)cc1 (stereo unspecified)	none (no result: GLP1R inv ag, mIDH1 inhibitor, GLP1R ag, HEK293 tox, PTHR1 ag)
CCSc1ncc(Cl)c(C(=O)N(Cc2ccc(N(C)C)cc2)Cc2ccco2)n1	GLP1R inv ag inconclusive (no result: mIDH1 inhibitor, GLP1R ag)
CCOc1cccc2cc(S(=O)(=O)c3ccc(Cl)cc3)c(=O)oc12	none (no result: GLP1R inv ag, mIDH1 inhibitor, GLP1R ag, HEK293 tox, PTHR1 ag)
CCOC(=O)c1c(C)[nH]c(C)c1S(=O)(=O)N1CCN(c2cccc(C(F)(F)F)c2)CC1	GLP1R inv ag 5.6µM, HEK293 tox inconclusive (no result: GLP1R ag)
O=C(Nc1ccc(Cl)cc1)N1CCN(c2ccccc2)CC1	GLP1R inv ag inconclusive
COCc1c(C(=O)N2CCN(S(=O)(=O)c3ccccc3Cl)CC2)oc2ccccc12	GLP1R inv ag inconclusive
CN1CCN(C(=O)CN(Cc2ccc(Cl)c(Cl)c2)S(=O)(=O)c2ccccc2)CC1	none (no result: GLP1R inv ag, mIDH1 inhibitor, GLP1R ag, HEK293 tox, PTHR1 ag)
CCc1ccc(NC(=S)NC(=O)c2c(-c3ccccc3Cl)noc2C)cc1	GLP1R inv ag 10µM
O=C(NC1CCN(Cc2nnnn2-c2ccccc2)CC1)C1CC1	none (no result: GLP1R inv ag, mIDH1 inhibitor, GLP1R ag, HEK293 tox, PTHR1 ag)

Screening data deposited in PubChem BioAssay by National Center for Advancing Translational Sciences (NCATS).
